# Hit rate of the full screen: of about 200,000 compounds, about 670 (0.34%) were called active. No stated cut-off is given here; in the data, active means activation above about 22%; inactive means the rest. For the sample, actives were picked, then their nearest neighbours and some compounds at random.
# Biological target: Peroxisome proliferator-activated receptor gamma (Homo sapiens) (UniProt P37231)
# Experiment: compounds enhancing SRC-2 coactivator binding to PPARgamma – biochemical, HTS, primary screen (AID 1032);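 further: 0% = vehicle and 100% = reference agonist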
# Conditions: PPARgamma LBD-SRC-2 recruitment, at 8 µM, hits give high values
# Chain of Peroxisome proliferator-activated receptor gamma (Homo sapiens) (P37231 whole entry, looked up): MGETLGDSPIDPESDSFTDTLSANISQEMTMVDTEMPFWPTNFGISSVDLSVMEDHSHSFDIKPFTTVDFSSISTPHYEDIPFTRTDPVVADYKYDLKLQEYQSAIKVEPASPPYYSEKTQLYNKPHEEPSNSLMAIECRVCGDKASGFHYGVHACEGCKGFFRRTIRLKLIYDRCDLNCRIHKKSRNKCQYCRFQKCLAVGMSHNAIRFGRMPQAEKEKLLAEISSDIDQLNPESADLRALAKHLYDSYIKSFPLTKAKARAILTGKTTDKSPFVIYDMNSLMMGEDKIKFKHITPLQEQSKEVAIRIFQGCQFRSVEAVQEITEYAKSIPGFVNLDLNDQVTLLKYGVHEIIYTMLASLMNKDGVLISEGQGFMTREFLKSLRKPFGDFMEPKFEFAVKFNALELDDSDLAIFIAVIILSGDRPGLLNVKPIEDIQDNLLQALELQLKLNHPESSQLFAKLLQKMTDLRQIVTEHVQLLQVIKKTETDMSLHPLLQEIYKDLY
row,SMILES,activation
1,COc1ccc(/C(O)=C2\C(=O)C(=O)N(Cc3ccco3)C2c2ccc(OC)cc2OC)cc1 (configuration not stated),3.94% (inactive)
2,NS(=O)(=O)c1ccc(CCNC(=S)Nc2ccc(S(N)(=O)=O)cc2)cc1,4.85% (inactive)
3,COc1cc2c(cc1OC)C(C(C)C)=NC(C)(C)C2,4.08% (inactive)
4,COc1ccc2c(Cl)c(-c3nnco3)sc2c1,22.3% (active)
5,Cc1cc(C(F)(F)F)n2ncc(-c3ccccc3)c2n1,6.32% (inactive)
6,CN1CCC(=NNC(=O)CN(c2cccc(Cl)c2)S(C)(=O)=O)CC1,10.8% (inactive)
7,COCCNC(=O)c1ccc(N2CCC3(CC2)OCCO3)c([N+](=O)[O-])c1,-6.47% (inactive)
8,COc1cc2c(cc1OC)CC1(CCCCC1)N=C2,0.25% (inactive)
9,N#Cc1c(-c2ccc(F)cc2)cc(C2CC2)nc1SCC(=O)c1cccs1,1.68% (inactive)
10,CN1CCN(C(c2cc3cc4c(cc3[nH]c2=O)OCCO4)c2nnnn2C2CCCC2)CC1 (configuration not stated),4.65% (inactive)
11,CCC(C)(C)NC(=O)C(c1cccc(OC)c1OC)N(CC(C)C)C(=O)CCC(=O)Nc1cc(C)on1 (configuration not stated),7.07% (inactive)
12,CCc1ccc(NC(=O)C(C)OC(=O)/C=C/c2cccc([N+](=O)[O-])c2)cc1 (configuration not stated),2.51% (inactive)
13,CN(C)c1nccc(NCc2ccccc2)c1C#N,9.56% (inactive)
14,COC(=O)Cn1c(=NC(=O)c2cc(OC)c(OC)c(OC)c2)sc2cc(OC)ccc21,-0.43% (inactive)
15,COc1cc(SC#N)ccc1N=Cc1c(C)[nH]n(-c2ccc(C)cc2)c1=O,27.6% (active)
16,CCN(CC)N=Nc1cccc(NC(C)=O)c1,6.74% (inactive)
17,COc1cccc(-n2c(=O)c3c(C)c(C(=O)N(C)C)sc3n(CC(=O)NCCc3ccc(OC)c(OC)c3)c2=O)c1,9.15% (inactive)
18,Cc1cccc(OC(=O)c2sc3ncn(C)c(=O)c3c2C)c1,-5.78% (inactive)
19,CSc1c(SCc2ccccc2)cnn(Cc2ccccc2)c1=O,28% (active)
20,Cn1c(CO)cnc1SCc1ccccc1,5.35% (inactive)
21,Cc1cc(C(=O)CC#N)c(C)n1-c1c(C)n(C)n(-c2ccccc2)c1=O,3.36% (inactive)
22,CCOc1ccc(CCNC(=O)CSc2cc(=O)n(C)c3ccc(Cl)cc23)cc1OCC,18.7% (inactive)
23,Cc1scc(C(=O)NNC(=S)NCc2ccccc2)c1C,-7.7% (inactive)

row,SMILES,activation
1,COc1cc(C2C(C(=O)c3ccc(C)o3)=C(O)C(=O)N2CCc2ccccc2)ccc1O (configuration not stated),0.21% (inactive)
2,Cc1ccc(-n2[nH]c(C)c(/C=N/N3C(=O)c4cccc5cccc(c45)C3=O)c2=O)cc1,6.04% (inactive)
3,COc1ccccc1C1/C(=C(/O)c2ccc(C)cc2)C(=O)C(=O)N1Cc1ccco1 (configuration not stated),-3.88% (inactive)
4,Cc1ccc(S(=O)(=O)c2ccc(Cl)cc2)cc1S(=O)(=O)NC(C(=O)O)C(C)C (configuration not stated),-4.99% (inactive)
5,C=CCNC(=O)CSc1nc2sc(C)c(C)c2c(=O)[nH]1,6.77% (inactive)
6,CN(C)c1ccc(N/C=C/C(=O)C(F)(F)F)cc1,39.6% (active)
7,Cc1c(Cc2ccccc2)c(=O)oc2cc(OCC(N)=O)ccc12,4.43% (inactive)
8,CC1CCN(C(=S)NC2CC3CCC2C3)CC1 (configuration not stated),-1.7% (inactive)
9,Cc1nc(-c2ccccc2)sc1-c1nc(-c2ccccc2)ncc1S(=O)(=O)c1ccccc1,30% (active)
10,O=C(c1nnc(-c2ccc(Cl)cc2)o1)C1CCCC1,5.05% (inactive)
11,CC(CC(=O)Nc1ccccc1)n1ccnc1 (configuration not stated),8.08% (inactive)
12,O=C(CSc1cccc2cccnc12)N/N=C/c1cccnc1,27.4% (active)
13,N#Cc1ccc(-c2ccc(F)cc2)nc1Sc1ccccc1,3.38% (inactive)
14,O=C(OCC1O[C@@H](OC(=O)c2cc(O)c(O)c(O)c2)[C@@H](OC(=O)c2cc(O)c(O)c(O)c2)[C@@H](OC(=O)c2cc(O)c(O)c(O)c2)[C@@H]1OC(=O)c1cc(O)c(O)c(O)c1)c1cc(O)c(O)c(O)c1 (some centres not stated),27.6% (active)
15,COCCn1c(SCC(=O)Nc2ccc3c(c2)CCC3)nc2ccccc2c1=O,-3.24% (inactive)
16,CN1CCN(S(=O)(=O)c2ccc(NC(=S)NC(=O)C3CC3)cc2)CC1,5.04% (inactive)
17,COc1ccc(OCc2n[nH]c(=S)n2N)cc1,4.69% (inactive)
18,Cc1ccc(NC(=S)N(CCCN2CCC(C)CC2)Cc2ccco2)cc1,-0.03% (inactive)
19,Cn1c(N)cc(-c2ccc(F)cc2)c(C#N)c1=O,1.85% (inactive)
20,CSc1ccccc1C(=O)NCc1ccccc1,-5.42% (inactive)
21,COC(=O)c1[nH]c2ccccc2c1NC(=O)CN1CCCc2ccccc21,-0.25% (inactive)
22,Cc1cccc(C(=O)OCC(=O)NCC(C)C)c1O,1.94% (inactive)
23,Cn1c(-c2sc3cc(C(F)(F)F)cnc3c2-c2ccccc2)n[nH]c1=S,49.1% (active)

row,SMILES,activation
1,COc1cc(C2C(C(=O)c3ccc(C)o3)=C(O)C(=O)N2Cc2cccnc2)ccc1O (configuration not stated),-1.47% (inactive)
2,CC(C)(C)C(=O)NC(NC(=S)Nc1ccc(S(N)(=O)=O)cc1)C(Cl)(Cl)Cl (configuration not stated),-5.23% (inactive)
3,CCC(C)(C)NC(=O)c1cc([N+](=O)[O-])ccc1N1CCCCC1,0.23% (inactive)
4,Cc1ccc(-c2nc(C)sc2CC(=O)OCC(=O)Nc2c(F)cccc2F)cc1,5.36% (inactive)
5,CC(=O)c1ccc(-n2nnnc2SCC(=O)N2CCN(C(=O)c3ccco3)CC2)cc1,-5.53% (inactive)
6,COc1ccc(N(CC(=O)NC2CCCC2)C(=O)CS(=O)CC(=O)Nc2ccc3c(c2)OCO3)cc1 (configuration not stated),-7.54% (inactive)
7,COc1cccc(NCCC(=O)c2cccc([N+](=O)[O-])c2)c1,7.36% (inactive)
8,COC(=O)c1[nH]c2ccccc2c1NS(=O)(=O)c1ccc(OC)cc1OC,13.7% (inactive)
9,O=C(CSCc1cccs1)N1CCCC1,-3.94% (inactive)
10,Cc1ccccc1-c1n[nH]c(=S)n1/N=C/c1ccc(-c2ccccc2Br)o1,40.9% (active)
11,COc1cccc(/C=C2\SC(=N)N(c3ccc(F)cc3)C2=O)c1,3.36% (inactive)
12,CC1=NNC(=O)C1CCC(=O)N/N=C\c1ccc(Cl)c(Cl)c1 (configuration not stated),6.93% (inactive)
13,CC(=O)Oc1ccc2c(C)c(CC(C)O)c(=O)oc2c1 (configuration not stated),-8.79% (inactive)
14,O=C(CS(=O)(=O)c1ccccc1)Nc1ccc(S(=O)(=O)Nc2ccccn2)cc1,-6.08% (inactive)
15,CC(=O)c1ccc(S(=O)(=O)N2CCN(c3nc4c(C)c(C)ccc4cc3C#N)CC2)cc1,32% (active)
16,O=C(CSc1ncnc2c1nnn2Cc1ccc(F)cc1)NC1CCCC1,11.8% (inactive)
17,N#Cc1ccsc1NC(=O)CN1CCN(S(=O)(=O)c2cc(Cl)ccc2Cl)CC1,0.56% (inactive)
18,C=CCC(C(=O)c1ccccc1)[N+](C)(C)CC=C (configuration not stated),1.14% (inactive)
19,COc1cc2c(cc1O)C(SC)=NC(C)(C)C2,1.5% (inactive)
20,COc1ccc(OC)c(C(=O)CSc2nnc(-c3cccs3)o2)c1,10.1% (inactive)
21,Cn1c(=O)cc(SCC(=O)N2CCCC2)c2cc(Cl)ccc21,61.1% (active)
22,CCOC(=O)N1CCC(=NNC(N)=O)CC1,3.39% (inactive)
23,CC(=O)NC(Cc1ccc(F)c(F)c1)C(=O)NC1CCN(C(=O)c2ccc(C)cc2)CC1 (configuration not stated),-0.89% (inactive)

row,SMILES,activation
1,CC1CC(C)CN(C(=O)CSc2ccsc2[N+](=O)[O-])C1 (configuration not stated),0.24% (inactive)
2,Cc1cc(NC(=O)CSc2nnc(Nc3ccccc3F)s2)no1,0.38% (inactive)
3,N#Cc1c(N)nc2c(c1N)CC(C(F)(F)F)O2 (configuration not stated),2.19% (inactive)
4,O=C1c2cccc(OCC(=O)N3N=C(c4cccs4)CC3c3ccc(F)cc3)c2CCN1Cc1ccccc1 (configuration not stated),0.84% (inactive)
5,Cc1ccc(-c2nc(C)sc2CC(=O)O)cc1,-0.57% (inactive)
6,c1ccc2sc(NN=C3CCCC3)nc2c1,-0.8% (inactive)
7,CC(=O)N/N=C(\C)c1ccc(Br)cc1Br,-4.44% (inactive)
8,OCC1(CCc2ccccc2)CCN(Cc2ccc3nsnc3c2)CC1,39.5% (active)
9,Cc1cccc2cc(CN(Cc3cccs3)C(c3nnnn3C3CCCC3)C(C)C)c(=O)[nH]c12 (configuration not stated),2.09% (inactive)
10,Oc1ccccc1N1CCN(C(=S)NCc2ccccc2)CC1,6.1% (inactive)
11,Cc1nc(-c2ccccc2)sc1C(=O)/C=C/c1ccccc1,13.4% (inactive)
12,NC(=O)CSc1oc(-c2cccs2)nc1S(=O)(=O)c1ccccc1,36.9% (active)
13,Cn1c(=O)cc(SCC(=O)N2CCN(C(=O)c3ccco3)CC2)c2ccccc21,40.5% (active)
14,O=C(NC(=S)Nc1cc(C(F)(F)F)ccc1N1CCOCC1)c1ccc(-c2cccc(Cl)c2)o1,2.85% (inactive)
15,O=C(CNC(=O)COc1ccccc1)NCCc1ccccn1,-3% (inactive)
16,Cc1n[nH]c(=O)nc1N/N=C/c1cccs1,3.35% (inactive)
17,CCSc1ccccc1C(=O)Nc1ccc2c(c1)OCO2,2.54% (inactive)
18,O=C(N/N=C/c1ccc2c(c1)OCO2)C(=O)N1CCCC1,-5.72% (inactive)
19,CC(C)CNC(=O)COC(=O)c1ccccc1OCC(=O)Nc1ccc(Br)cc1,23.8% (active)
20,CCc1nnc(NS(=O)(=O)c2ccc(N=Cc3c(C)[nH]n(-c4ccc(C)cc4)c3=O)cc2)s1,12.6% (inactive)
21,CC1=NCCN1S(=O)(=O)c1cccc([N+](=O)[O-])c1,0.1% (inactive)
22,Cn1c(-c2sccc2OCc2cccc(C(F)(F)F)c2)n[nH]c1=S,3.72% (inactive)
23,O=C(Nn1cnnc1)c1ccc([N+](=O)[O-])cc1,8.86% (inactive)

# Reference: PubChem BioAssay AID1032 (The Scripps Research Institute Molecular Screening Center, 2008)
